# Laboratory results published in PubChem BioAssay (Tox21).
# Records with an inconclusive call do not appear. A number with no mark means an inactive call. The source made the active and inactive calls. Unless noted, the call rests on the fitted dose curve; in most records, active means well fitted cell-killing curve with a large enough effect in the repeat runs; inconclusive means weak or mixed curves, or effect the other way; inactive means flat fitted curve, though single readings scatter.
# Assay: qHTS assay to identify small molecule antagonists of the estrogen receptor alpha (ER-alpha) signaling pathway using the BG1 cell line (AID 743080; calls by dose curve;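 further: BG1 cells stimulated with 17beta-estradiol alongside compound; nearly all actives have a fitted effect of over 25% in size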)
# Details: BG1Luc4E2 ERE-luciferase antagonist mode, luminescence; series mostly up to 70.3 µM; activity change, negative = inhibition: at the top concentration
# Outline: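 Readout is ONE-Glo luminescence, taken 30 min at room temperature after reagent addition, preceded by a CellTiter-Fluor viability read; BG1-Luc-4E2 cells had received compound and 17beta-estradiol for 21.5 h at 37 C.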
# On the % scale 0 is the no-effect control and ±100 the full control effect.
Compound,"activity change, negative = inhibition",outcome
NCCCN1CCN(CCCN)CC1,1.87%,–
CCOC(=O)[C@H](CCc1ccccc1)N[C@@H](C)C(=O)N1Cc2cc(OC)c(OC)cc2C[C@H]1C(=O)O,-0.679%,–
COc1ccc(S(=O)(=O)Nc2nnc(CC(C)C)s2)cc1,–,inactive
C[C@]12C(=O)OC(=O)[C@H]1[C@H]1C=C[C@@H]2C1,-2.7% [at 95 µM],–
Cc1cc(S(=O)(=O)O)c(N)cc1Cl,0.554% [at 95 µM],–
OC[C@H]1O[C@@H](O[C@H]2[C@H](O)[C@@H](O)[C@H](O)O[C@@H]2CO)[C@H](O)[C@@H](O)[C@H]1O,-0.724%,–
C=CCc1cc(OC)c(O)c(C(=O)NCCO)c1,-2.84%,–
COc1ccccc1OCC(O)COC(N)=O (stereo not drawn),0% [at 32.5 µM],–
OCC(CBr)(CBr)CBr,5.29%,–
CC1=C2[C@H](/C=C(\C)C(=O)O)CC[C@@H](C)[C@H]2CC1,-1.84% [at 95 µM],–
OCCN(CCO)c1ccccc1,-0.991%,–
CC(C)C(=O)OC/C=C/c1ccccc1,-0.064%,–
CCOC(=O)NCCC[Si](OCC)(OCC)OCC,-3.37%,–
O=C1C=CC(=O)O1,-22.6% [at 95 µM],–
CN1CCN(C2=Nc3cc(F)ccc3Cc3ccccc32)CC1,-7.71%,–
Oc1ccccc1F,-0.709%,–
Nc1cccc(S(=O)(=O)O)c1,-14.4%,–
COC(=O)C(C)O (stereo not drawn),-0.461% [at 95 µM],–
CC(C)O,–,inactive
CCCCC1CCC(=O)O1 (stereo not drawn),2.05%,–
C[C@@H]1CN(c2c(F)c(F)c3c(=O)c(C(=O)O)cn(C4CC4)c3c2F)C[C@H](C)N1,-0.483%,–
FC(F)(F)C(Cl)(Cl)Cl,0.688%,–
FC(F)(F)c1ccccc1,2.28%,–
Cc1ncc(CO)c(CN)c1O,14.2%,–
CCc1cc(Cl)c(OC)c(C(=O)NC[C@@H]2CCCN2CC)c1O,–,inactive
Cc1nnc(SCC2=C(C(=O)O)N3C(=O)[C@@H](NC(=O)Cn4cnnn4)[C@H]3SC2)s1,11.3%,–
CC(C)(CO)[C@@H](O)C(=O)NCCC(=O)O,-0.459% [at 95 µM],–
CCOC(=O)C1CC(=O)C(=C(O)C2CC2)C(=O)C1 (stereo not drawn),0.607%,–
CCOc1ccccc1N,0.106%,–

# Assay: qHTS assay to identify small molecule antagonists of the estrogen receptor alpha (ER-alpha) signaling pathway using the BG1 cell line - cell viability counter screen (AID 743081);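 further: compound given together with 17beta-estradiol as the ER stimulus; nearly all actives have a fitted effect of over 45% in size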
# Details: BG1Luc4E2 viability, CellTiter-Fluor, 22 h; series mostly up to 70.3 µM; activity change, negative = cytotoxicity: at the top concentration
Compound,"activity change, negative = cytotoxicity",Potency
NCCCN1CCN(CCCN)CC1,1.07%,–
CCOC(=O)[C@H](CCc1ccccc1)N[C@@H](C)C(=O)N1Cc2cc(OC)c(OC)cc2C[C@H]1C(=O)O,7.15%,–
COc1ccc(S(=O)(=O)Nc2nnc(CC(C)C)s2)cc1,–,inactive
C[C@]12C(=O)OC(=O)[C@H]1[C@H]1C=C[C@@H]2C1,-1.69% [at 95 µM],–
COC(C)CCO (stereo not drawn),2.08%,–
Cn1cnc2c(F)c(Nc3ccc(Br)cc3Cl)c(C(=O)NOCCO)cc21,5.97%,–
Cc1cc(S(=O)(=O)O)c(N)cc1Cl,0.156% [at 95 µM],–
OC[C@H]1O[C@@H](O[C@H]2[C@H](O)[C@@H](O)[C@H](O)O[C@@H]2CO)[C@H](O)[C@@H](O)[C@H]1O,-2.4%,–
C=CCc1cc(OC)c(O)c(C(=O)NCCO)c1,-0.383%,–
OCC(CBr)(CBr)CBr,-6.65%,–
CC1=C2[C@H](/C=C(\C)C(=O)O)CC[C@@H](C)[C@H]2CC1,4.62% [at 95 µM],–
OCCN(CCO)c1ccccc1,-4.3%,–
CC(C)C(=O)OC/C=C/c1ccccc1,5.87%,–
CCOC(=O)NCCC[Si](OCC)(OCC)OCC,-2.01%,–
O=C1C=CC(=O)O1,-1.22% [at 95 µM],–
CN1CCN(C2=Nc3cc(F)ccc3Cc3ccccc32)CC1,-15.3%,–
Oc1ccccc1F,8.25%,–

Compound,"activity change, negative = cytotoxicity",Potency
Nc1cccc(S(=O)(=O)O)c1,-1.3%,–
COC(=O)C(C)O (stereo not drawn),10.4% [at 95 µM],–
CC(C)O,–,inactive
CCCCC1CCC(=O)O1 (stereo not drawn),8.42%,–
CC1(C)O[C@@H]2C[C@H]3[C@@H]4CCC5=CC(=O)CC[C@]5(C)[C@@]4(F)[C@@H](O)C[C@]3(C)[C@]2(C(=O)CCl)O1,-0.0093% [at 32.5 µM],–
C[C@@H]1CN(c2c(F)c(F)c3c(=O)c(C(=O)O)cn(C4CC4)c3c2F)C[C@H](C)N1,-9.17%,–
FC(F)(F)C(Cl)(Cl)Cl,0.931%,–
CN(C)Cc1ccccc1,–,inactive
CCCCc1ccc2nc(NC(=O)OC)[nH]c2c1,-11.2% [at 32.5 µM],–
FC(F)(F)c1ccccc1,-0.823%,–
Cc1ncc(CO)c(CN)c1O,3.65%,–
CCc1cc(Cl)c(OC)c(C(=O)NC[C@@H]2CCCN2CC)c1O,–,inactive
Cc1nnc(SCC2=C(C(=O)O)N3C(=O)[C@@H](NC(=O)Cn4cnnn4)[C@H]3SC2)s1,0.203%,–
O=C1CCCCCCCCCCC(=O)OCCO1,-0.829%,–
CC(C)(CO)[C@@H](O)C(=O)NCCC(=O)O,–,inactive
CCOC(=O)C1CC(=O)C(=C(O)C2CC2)C(=O)C1 (stereo not drawn),-0.934%,–
CCOc1ccccc1N,-3.96%,–
